The structures appear in SMILES notation. Activity calls are given as the source filed them. Unless noted, the rule behind the calls is not given here.

In test [1] the test system is Wnt5a (protein binding on small-molecule microarray). As to the kind of experiment: Wnt5a binders on small-molecule microarray, primary screen, biophysical, 635/667 nm fluorescence (AID 1142).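 Note: fluorescence read at 667 nm with signal to noise per printed feature.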 The following applies: 635 nm fluorescence, higher = more signal.
Test [2] can be described thus: cell viability in Huh7 cells, primary screen, cytotoxicity control for HCV replication inhibitor project, CellTiter-Glo luminescence, basal, 48 h (AID 1143).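 Note: Huh7 hepatoma cells carrying a hepatitis C replication reporter with no stimulus; test concentration not given here.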 As to conditions: Huh7 HCV replicon, higher = more signal, called active from +8 up or from −8 down.
Test [3] can be described thus: P. aeruginosa biofilm formation inhibitors, primary screen, PAO1 strain, BacTiter-Glo luminescence, LB-PBS (AID 1144). The following applies: 12 h, higher = more signal.
Test [4] is described as follows: CREB reporter modulators without forskolin, primary screen, cell-based, PC12, CRE-LacZ reporter, unstimulated (AID 1145). The following applies: no forskolin, luminescence, 4.5 h, higher = more signal, called active from +8 up or from −8 down.
A short description of test [5]: CREB reporter modulators under forskolin, primary screen, cell-based, PC12, CRE-LacZ reporter, forskolin-stimulated (AID 1146).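 Note: PC12 cells with 6xCRE LacZ reporter stimulated by forskolin 10 µM; beta-galactosidase reporter signal reflecting CREB driven transcription.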 The following applies: luminescence, 4.5 h, higher = more signal, called active from +8 up or from −8 down.
Test [6] has as its target Streptavidin (Streptomyces avidinii) (UniProt P22629). Kind of test: streptavidin binders on small-molecule microarray, primary screen, artefact control for SMM compound annotation, biophysical, 635/667 nm fluorescence (AID 1147).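 Note: signal reflects streptavidin binding to arrayed compounds as a control protein.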 The following applies: streptavidin binding, higher = more signal.
A short description of test [7]: small-molecule binders of probe aInhba, primary screen, biochemical, small-molecule microarray, 635/667 nm fluorescence (AID 1148).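 Note: score merges 667nm spot fluorescence with signal-to-noise for antibody binding to printed compounds.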 As to conditions: higher = more signal.
Test [8] concerns the target Torsin-1A (Homo sapiens) (UniProt O14656). As to the kind of experiment: torsin A binders from cell lysate, primary screen, small-molecule microarray, wild-type, 635/667 nm (AID 1149). As to conditions: COS7 hTOR1A-WT lysate, 635 nm fluorescence, higher = more signal.
Test [9] has the same target. As to the kind of experiment: small-molecule binders of mutant TOR1A in lysate, primary screen, cell lysate, small-molecule microarray, COS7 lysate, 635/667 nm fluorescence (AID 1150).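 Note: score pools 667 nm emission and signal to noise measuring lysate protein binding.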 As to conditions: COS7 hTOR1A mutant lysate, 635 nm fluorescence, higher = more signal.
The test system of test [10] is Sonic hedgehog protein (Shh). Kind of test: small-molecule binders of Shh protein, primary screen, biochemical, small-molecule microarray, 635/667 nm fluorescence (AID 1151).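 Note: Shh protein binding to compounds spotted on small-molecule microarray slides; score combines spot fluorescence intensity with signal-to-noise across triplicate slides.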 The following applies: small-molecule microarray binding, 635 nm fluorescence; higher = more signal.

Sequence of Streptavidin (Streptomyces avidinii) (P22629 whole entry, looked up): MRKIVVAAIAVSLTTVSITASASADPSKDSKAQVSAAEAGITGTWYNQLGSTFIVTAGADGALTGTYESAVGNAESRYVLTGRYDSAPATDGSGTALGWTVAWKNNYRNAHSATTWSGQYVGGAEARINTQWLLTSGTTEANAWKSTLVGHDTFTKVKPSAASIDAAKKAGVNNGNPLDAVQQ
Sequence of Torsin-1A (Homo sapiens) (O14656 whole entry, looked up): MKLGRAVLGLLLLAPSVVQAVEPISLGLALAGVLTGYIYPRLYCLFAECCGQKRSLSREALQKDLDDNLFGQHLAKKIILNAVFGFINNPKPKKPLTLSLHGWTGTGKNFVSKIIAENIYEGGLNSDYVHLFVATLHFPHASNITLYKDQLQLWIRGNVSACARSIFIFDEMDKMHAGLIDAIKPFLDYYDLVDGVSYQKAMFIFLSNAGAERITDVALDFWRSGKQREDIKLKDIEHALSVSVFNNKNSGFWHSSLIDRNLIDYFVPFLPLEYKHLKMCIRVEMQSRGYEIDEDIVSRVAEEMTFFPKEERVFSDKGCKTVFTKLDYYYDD

As to `O=C(CS)NCCCCCNC(=O)[C@@H]1C[C@@H]2C(=O)N3CCC[C@H]3C(=O)N2[C@@H]1c1ccc(O)cc1`, the composite z-score in test [1] is 0.257; in test [6] it was -0.23; in [7], -0.0313; in [8] it was 0.99; in [9] it was 1.24; in [10] it was 0.837. In addition, the z-score was -0.237 (inactive) in test [2], -0.78 (inactive) in test [3], -0.13 (inactive) in test [4] and -0.862 (inactive) in [5].
`O=C1c2ccccc2[C@](Cc2ccccc2I)(C(=O)NCC(F)(F)F)[C@H](c2ccc(CO)cc2)N1Cc1ccccc1`: the composite z-score in [1] was -0.134; in test [6], 1; in test [7], 0.098; in test [8] it was -0.661; in [9], 0.341; in test [10], 0.46. Also, the z-score in test [2] is -0.396 (inactive); in [3], 0.144 (inactive); in [4], 0.272 (inactive); in test [5] it was 2.76 (inactive).
Take `O=C1N(CCS(=O)(=O)c2ccccc2)Cc2ccccc2C[C@@]12COC(c1ccc(OCCCO)cc1)=N2`: the composite z-score in test [1] came to 0.933; in [6], 0.758; in [7], 0.325; in [8], 0.701; in [9], 0.945; in [10] it was 2.03. Also, the z-score in [2] was -4.36 (inactive); in test [3], 0.898 (inactive); in [4], -0.183 (inactive); in test [5], -2.06 (inactive).
`C[C@@H]1ON(c2ccccc2)[C@H](c2ccccc2)[C@H]1C(=O)N1C(=O)OC[C@H]1Cc1ccccc1`: the composite z-score in [1] was -0.0187; in test [6], 1.9; in test [7] it was -0.0538; in test [8] it was 0.242; in test [9], -0.0355; in test [10], 0.637. The z-score is -1.04 (inactive) in test [2], -0.516 (inactive) in [3], 0.951 (inactive) in [4] and 0.053 (inactive) in test [5].
On to `COC(=O)[C@@]1(Cc2ccc(F)cc2)[C@H]2c3cc(C(=O)N(C)C)n(CCSCCO)c3C[C@H]2CN1C(=O)c1ccccc1`, for which the composite z-score was -0.0292 in [1]; 0.352 in [6]; -0.0001 in test [7]; 0.0627 in [8]; 0.387 in test [9]; -0.509 in test [10]. For the same molecule, the z-score in [2] was -0.259 (inactive); in [3], -0.482 (inactive); in test [4] it was -0.565 (inactive); in test [5] it was 0.222 (inactive).
For `COc1ccccc1CN1C(=O)c2ccccc2[C@@]2(Cc3ccccc3N(C3CC3)C2=O)[C@@H]1c1ccc(CO)cc1`, the composite z-score was -0.507 in [1]; -0.189 in test [6]; -0.125 in test [7]; -1.68 in [8]; -0.821 in [9]; -0.27 in test [10]. For the same molecule, the z-score was -0.0976 (inactive) in test [2], 1.13 (inactive) in test [3], 0.622 (inactive) in [4] and -0.148 (inactive) in [5].
`C=CCN1C(=O)[C@@]2(O[C@@H](CCO)[C@H]([Si](C)(C)c3ccc(OC)cc3)[C@H]2C)c2cc(NC(=O)[C@H](C)O)ccc21`: the composite z-score was 0.442 in test [1]; 0.0832 in [6]; -0.0695 in test [7]; 0.923 in test [8]; 1.01 in test [9]; 1.46 in [10]. Besides, the z-score in test [2] was -5.04 (inactive); in [3] it was -0.856 (inactive); in test [4], 17.4 (active); in test [5], -0.213 (inactive).
For `C=CCOC(=O)[C@@H]1[C@H]2C(=O)O[C@H](c3ccccc3)[C@H](c3ccccc3)N2[C@H](c2ccc(OCCOC(=O)[C@@H]3C[C@@H]4C(=O)N[C@@H](CCCCNC(C)=O)C(=O)N4[C@@H]3c3ccc(O)cc3)cc2)[C@@]12C(=O)Nc1ccc(I)cc12`, the composite z-score in test [1] is 0.681; in test [6], -0.0068; in [7] it was 0.591; in test [8], 0.928; in test [9], 0.27; in [10] it was 1.81. The z-score in test [2] was -0.0705 (inactive); in test [3] it was -0.128 (inactive); in test [4] it was -0.805 (inactive); in test [5] it was -1.32 (inactive).
Turning to `O=C1C2C=CC(C(O)c3ccc(Br)cc3)N(Nc3ccccc3)C2C(=O)N1c1ccccc1` (stereo not given), the composite z-score is -0.0007 in [1]; 1.47 in test [6]; 0.147 in [7]; -0.0004 in test [8]; -0.0172 in [9]; -0.146 in [10]. Also, the z-score in test [2] was 0.198 (inactive); in test [3] it was -0.95 (inactive); in [4] it was 0.24 (inactive); in test [5], 0.35 (inactive).
As for `CN1C(=O)C2C=CC(C(O)c3cccc4ccccc34)N(NC(=O)OC(C)(C)C)C2C1=O` (stereo not given), the composite z-score in test [1] is 0.611; in test [6], 1.51; in test [7], 0.723; in test [8] it was 0.104; in test [9] it was 1.41; in test [10], -0.271. Further, the z-score in test [2] was 0.227 (inactive); in test [3], 0.489 (inactive); in [4], 1 (inactive); in [5] it was 0.6 (inactive).
Turning to `CCOC(=O)C1=CC[C@@H](c2cccc(Br)c2)N(S(=O)(=O)c2ccc(C)cc2)[C@H]1c1ccc([N+](=O)[O-])cc1`, the composite z-score is 0.559 in test [1]; 1.22 in test [6]; 0.157 in [7]; 0.907 in test [8]; 0.469 in test [9]; 0.778 in test [10]. Moreover, the z-score is -2.18 (inactive) in test [2], -0.314 (inactive) in test [3], -0.63 (inactive) in [4] and 0.115 (inactive) in test [5].
As to `OCCCC1=CC(c2cccs2)N(Cc2cccc(OC(F)(F)F)c2)CC1` (stereo not given), the composite z-score in test [1] was -0.335; in [6], -0.889; in [7] it was -0.179; in test [8], 0.331; in test [9] it was -0.632; in [10], 0.243. The z-score in [2] was -1.06 (inactive); in [3] it was 0.839 (inactive); in [4] it was 0.593 (inactive); in test [5], -0.368 (inactive).
For the molecule `C=CC[C@]1(C(=O)N2CCOCC2)N=C(c2ccc(OCCCO)cc2)O[C@H]1c1ccccc1CN=[N+]=[N-]`, the composite z-score in test [1] was determined as 0.662; in test [6], 1.06; in test [7] it was 0.455; in test [8] it was 0.689; in [9] it was 1.1; in [10], 0.871. Besides, the z-score is -3.25 (inactive) in [2], 0.112 (inactive) in [3], 3.51 (inactive) in test [4] and -0.745 (inactive) in test [5].
As to `COC(=O)[C@]1(Cc2ccccc2CN=[N+]=[N-])N=C(c2ccc(OCCCO)cc2)O[C@@H]1c1ccccc1`, the composite z-score in test [1] is -0.311; in test [6], -1.05; in [7] it was -0.0407; in test [8], -2.51; in test [9], -1.33; in [10], -1.19. The z-score in test [2] is -4.69 (inactive); in [3], 0.211 (inactive); in test [4] it was 4.85 (inactive); in test [5], 0.56 (inactive).

The values above are taken from PubChem BioAssay.
